Data as given in ChEMBL document CHEMBL4513216, “Probing the Open Global Health Chemical Diversity Library for Multistage-Active Starting Points for Next-Generation Antimalarials” (ACS Infect Dis, 2020).
Among all 69,000 compounds or so, about 8,600 (12%) showed an effect of 50% or more. This is one part of a sample in which strong results are shown more often than they occur.

These compounds were tested on Plasmodium berghei (assay: Screen against P. berghei liver stage (PbLuc), transformed with Luciferase, at 10uM). Conditions: tested at 10 uM.
Assay type: functional, HepG2

Going from `O=C(c1ccccc1F)N(CCCO)S(=O)(=O)c1cccs1` to `O=C(c1cccc(F)c1)N(CCCO)S(=O)(=O)c1cccs1`, the INHIBITION falls from 37.7% to -38.8%.

First: O=C(c1ccc(F)cc1)N(CCCO)S(=O)(=O)c1cccs1
Second: Cn1cc(C(=O)Nc2cccc(F)c2)ccc1=O
The INHIBITION of the first is higher: 67.4% for the first, 42.6% for the second.

Compared with `O=C(c1cscn1)N1CC[C@H]2C[C@H](c3nnc(C4CC4)o3)O[C@@H]2C1`, `Cc1nc([C@@H]2C[C@@H]3CCN(C(=O)c4ccsc4)C[C@H]3O2)no1` is lower in INHIBITION: 30.3% for the first, 18.5% for the second.

First: CC(C)(C)C(=O)N1CCC(c2nc(O)cc(-c3ccncc3)n2)CC1
Second: Cc1ccc(C(=O)N2CCC(c3noc(-c4cccnc4)n3)CC2)cn1
The INHIBITION of the first is lower: 11.1% for the first, 42.6% for the second.

Compared with `CN(C)c1nccnc1C1CCN(C2CCCCC2O)CC1` (configuration not stated), `Cc1nccn1CCC1CCCCN1Cc1cnc(N(C)C)nc1` (configuration not stated) is higher in INHIBITION: 17.4% for the first, 33.3% for the second.

Going from `Cc1ccc(C(=O)N2C[C@@H](NS(C)(=O)=O)[C@H](C(C)C)C2)cc1O` to `Cc1ccc(C(=O)N2C[C@H](NS(C)(=O)=O)[C@@H](C(C)C)C2)cc1F`, the INHIBITION falls from 18% to 14.3%.

Going from `CC(C)[C@@H]1CN(C(=O)c2ccc3c(c2)CCCO3)C[C@H]1NS(C)(=O)=O` to `Cc1cc2cccc(C(=O)N3CCOC(CCN(C)C)C3)c2o1` (configuration not stated), the INHIBITION falls from 71.1% to 33%.

Compared with `C[C@H]1C[C@H]2CN(C(=O)CCc3ccccc3)CC[C@H]2O1`, `CO[C@H]1CCN(C(=O)c2cc(C)on2)C[C@@H]1Cc1ccccc1` is higher in INHIBITION: -19% for the first, 2.58% for the second.

Going from `CCn1cc(CN2C[C@@H]3CCCN3C[C@@H]2CCSC)cn1` to `CCn1cc(CN2CCCN(C(=O)c3ccco3)CC2)cn1`, the INHIBITION falls from 24.4% to -61.4%.

First: Cc1ccn(CCNC(=O)C2(C)CC(c3ccccc3)=NO2)n1 (configuration not stated)
Second: Cn1cc(CN2CCc3c(cnc(-c4ccccc4)c3C(=O)O)C2)cn1
The INHIBITION of the first is lower: -3.94% for the first, 23.3% for the second.

Compared with `Cc1noc(C)c1CS(=O)(=O)Cc1nc(C2CC2)no1`, `CC(C)c1noc(C(C)S(=O)(=O)Cc2nc(C3CC3)no2)n1` (configuration not stated) is higher in INHIBITION: 21.6% for the first, 70% for the second.

Compared with `CC(C)c1noc(CS(=O)(=O)Cc2nc(C(C)C)no2)n1`, `CCCc1noc(C(C)S(=O)(=O)Cc2nc(C3CC3)no2)n1` (configuration not stated) is lower in INHIBITION: 34.2% for the first, 22.2% for the second.

First: CCc1nc(CN2CCN(C(C)c3nc(C4CC4)no3)CC2)no1 (configuration not stated)
Second: CCc1noc(CS(=O)(=O)C(C)c2nc(C3CC3)no2)n1 (configuration not stated)
The INHIBITION of the first is lower: -23.9% for the first, 51.5% for the second.

First: COCCN(Cc1cccc(C#N)c1)Cc1nc(C)no1
Second: COCCN(Cc1ccoc1)C(=O)c1ccccn1
The INHIBITION of the first is higher: 41.2% for the first, 11.8% for the second.

Going from `O=C(Cc1ccc2c(c1)OCC2)Nc1nc(C(F)(F)F)n[nH]1` to `O=C(Cn1ncc2c(c1=O)CCCC2)Nc1cccc2[nH]ccc12`, the INHIBITION rises from 28.6% to 30.2%.

Going from `CN1CCC(N(C)C(=O)CCc2ccc(F)c(F)c2)C1=O` (configuration not stated) to `CN1CCC(N(C)C(=O)CSc2ccc(F)c(F)c2)C1=O` (configuration not stated), the INHIBITION falls from 17.9% to -0.897%.

Going from `CC(C)c1ccc(CCC(=O)N(C)C2CCN(C)C2=O)cc1` (configuration not stated) to `CC(C)c1ccc(OCC(=O)N2CCOCC2c2ncon2)cc1` (configuration not stated), the INHIBITION falls from 53.8% to -50.8%.

Going from `COCC(=O)N1CCC2(CC1)COC(COCc1ccccn1)C2` (configuration not stated) to `COCCN1C[C@@H](C)[C@@]2(COCCN(C(=O)c3ccccn3)C2)C1`, the INHIBITION rises from 33% to 36.2%.

Compared with `Cc1nn(C)c2c(=O)n(Cc3ccc(Cl)cc3)nnc12`, `COC(=O)c1ccnn1COc1ccc(Cl)cc1` is lower in INHIBITION: 48.25% for the first, 16% for the second.

First: CC(=O)N1Cc2ccccc2C[C@H]1C(=O)N(C)Cc1ccccn1
Second: CC(=O)N1Cc2ccccc2C[C@H]1C(=O)N(C)CCc1ccccn1
The INHIBITION of the first is lower: 40.7% for the first, 58.1% for the second.

First: CC(=O)N1Cc2ccccc2C[C@H]1C(=O)Nc1ccccn1
Second: CC(=O)N1Cc2ccccc2CC1C(=O)Nc1cc(C)ccn1 (configuration not stated)
The INHIBITION of the first is lower: 28.7% for the first, 56.5% for the second.

Going from `CC(=O)N1Cc2ccccc2CC1C(=O)Nc1ccc(C)cn1` (configuration not stated) to `CN(CCc1ccccn1)C(=O)C1Cc2ccccc2CN1C` (configuration not stated), the INHIBITION falls from 32.7% to 20%.

First: Cn1cnc(S(=O)(=O)NCCN2CCCCCC2)c1Cl
Second: Cc1cc(C2CCCN(CCNS(=O)(=O)c3ccccc3)C2)n[nH]1 (configuration not stated)
The INHIBITION of the first is higher: 31.2% for the first, 11.9% for the second.

Going from `CCC(Oc1ccccc1)c1nn2c(CN(CC)CC)nnc2s1` (configuration not stated) to `COc1cc(OC)cc(C(=O)N(C)Cc2nnc3ccccn23)c1`, the INHIBITION rises from -31.7% to -6.14%.

Compared with `CCCN(C(=O)c1ccncc1)c1nc2c(s1)CCc1c-2cnn1C`, `CCCN(C(=O)c1cccnc1)c1nc2c(s1)CCc1c-2cnn1C` is higher in INHIBITION: 46% for the first, 78.2% for the second.

Going from `Cc1cc(-c2cnc(C)nc2CN(C)C(=O)c2ccccn2)on1` to `CN(C(=O)c1ccccn1)c1nc2c(s1)CCc1c-2cnn1C`, the INHIBITION rises from 18.3% to 74.5%.

First: CCCN(C(=O)c1cnccn1)c1nc2c(s1)CCc1c-2cnn1C
Second: COCCN(C(=O)c1cnccn1)c1nc2c(s1)CCc1c-2cnn1C
The INHIBITION of the first is higher: 29.2% for the first, 11.1% for the second.

Compared with `CN(C(=O)c1ccccn1)c1nnc(C2CCOC2)s1` (configuration not stated), `CCCN(C(=O)c1ccccn1)c1nc2c(s1)CCc1c-2cnn1C` is higher in INHIBITION: -13.745% for the first, 63.1% for the second.

Going from `CCCN(C(=O)c1cnc(C)cn1)c1nc2c(s1)CCc1c-2cnn1C` to `CCCN(C(=O)COC)c1nc2c(s1)CCc1c-2cnn1C`, the INHIBITION falls from 44.8% to 5.13%.

First: COCCN(C(=O)c1ccccn1)c1nc2c(s1)CCc1c-2cnn1C
Second: CCc1nn(C)c2[nH]nc(NC(=O)c3ccccc3COC)c12
The INHIBITION of the first is higher: 59.3% for the first, 33.7% for the second.

First: O=C(NCCCNC(=O)c1cccc(O)c1)NCc1ccccc1F
Second: COc1cccc(CCNC(=O)c2ccc(=O)n(C)c2)c1
The INHIBITION of the first is lower: -1.58% for the first, 24.2% for the second.

Going from `N#Cc1ccc(NC(=O)C2CSCN2)cc1` (configuration not stated) to `Cn1cc(NC(=O)NCc2ccoc2)ccc1=O`, the INHIBITION rises from 39% to 47.4%.

Going from `COc1cc(CNCc2ccco2)ccc1OCCO` to `COc1ccc(CNC(=O)c2ccc(=O)n(C)c2)cc1C`, the INHIBITION rises from 10.6% to 11.8%.

Compared with `CCN(CC)S(=O)(=O)c1cc(Br)ccc1OC`, `CCCn1cc(S(=O)(=O)N(C)Cc2nonc2C)c(C)n1` is higher in INHIBITION: -32.9% for the first, 3.48% for the second.

Going from `Cc1c[nH]c(CN2CCCCC2CCN(C)C)c(C)c1=O` (configuration not stated) to `Cc1c[nH]c(CN2CCCCC2CCn2ccnc2C)c(C)c1=O` (configuration not stated), the INHIBITION rises from 38.8% to 53.9%.

Compared with `Cc1c[nH]c(CN2CCCCC2CCn2cccn2)c(C)c1=O` (configuration not stated), `Cc1c[nH]c(CN2CCCCC2CCc2cccc(O)c2)c(C)c1=O` (configuration not stated) is lower in INHIBITION: 51.8% for the first, 39.9% for the second.

Compared with `Cc1cc2c(cc1CN1CCCCC1CCn1ccnc1C)OCO2` (configuration not stated), `Cc1nccn1CCC1CCCCN1Cc1ccc2c(c1)OCCO2` (configuration not stated) is higher in INHIBITION: 13.7% for the first, 51.3% for the second.

Going from `Cc1nccn1CCC1CCCCN1Cc1ccc(N(C)C)nc1` (configuration not stated) to `Cc1nccn1CCC1CCCCN1Cc1ccncc1` (configuration not stated), the INHIBITION falls from -38.9% to -57.8%.

First: CC[C@@H]1N(Cc2nccs2)CCC[C@]12CCC(=O)N2C
Second: CN1Cc2ccccc2CC2(CCN(Cc3nccn3C)CC2)C1=O
The INHIBITION of the first is lower: -27% for the first, 34.5% for the second.

First: COc1ccc(-c2nnc(CNCCn3cccn3)o2)cc1
Second: COc1ccc(CNC(=O)Nc2ccc(=O)n(C)c2)cc1
The INHIBITION of the first is lower: 23.5% for the first, 29% for the second.

Going from `Cc1[nH]ncc1CCCNC(=O)N1CCCC(c2nncn2C)C1` (configuration not stated) to `COCC(=O)N1CCCC(c2csc(NC(C)=O)n2)C1` (configuration not stated), the INHIBITION falls from -29.8% to -55%.

Going from `CCCn1nccc1NC(=O)CN1CCCC1Cn1cccn1` (configuration not stated) to `CCc1nccn1-c1cncc(C2CCCN2CC(=O)N2CCCC2)n1` (configuration not stated), the INHIBITION falls from 12.3% to 4.08%.

Compared with `Cc1cccc(OCC2CCCN(C(=O)Cn3ccccc3=O)C2)c1` (configuration not stated), `Cc1ccc(CCC(=O)N2CCOCC2c2ncon2)c(C)c1` (configuration not stated) is lower in INHIBITION: 13.6% for the first, -56.7% for the second.

Going from `COc1cccc(-c2ccc(CNC(=O)c3ccc(=O)n(C)c3)cc2)c1` to `Cn1cc(C(=O)Nc2cccc(Oc3ccncc3)c2)ccc1=O`, the INHIBITION falls from 72.3% to 51.5%.

Going from `Cn1cc(C(=O)Nc2ccnc(Oc3ccccc3)c2)ccc1=O` to `COC(=O)c1ccc(CNC(=O)Nc2ccc(=O)n(C)c2)cc1`, the INHIBITION rises from 16.8% to 59.3%.

Going from `CC1CN(C)CCN1C(=O)Nc1nc(-c2ccco2)cs1` (configuration not stated) to `O=C(c1ccco1)N1CCC2(CCC(=O)N2Cc2ccncc2)CC1`, the INHIBITION falls from 14% to 8.74%.

Going from `c1ccc(Cc2noc(-c3ccc(NCC4COCCO4)nc3)n2)cc1` (configuration not stated) to `CCc1ccccc1OCC(=O)N1CCOCC1c1ncon1` (configuration not stated), the INHIBITION rises from 12.02% to 60.5%.

Going from `CC(NC(=O)NCCC(=O)OC(C)(C)C)c1nncn1C` (configuration not stated) to `CCCNC(=O)c1nn(CC)cc1NC(=O)c1c(C)nn(C)c1C`, the INHIBITION falls from 25.4% to -4.56%.

Compared with `Cc1cccc(CN2CC3(CCN(S(=O)(=O)C4CC4)CC3)OCC2=O)n1`, `CNC(=O)C1Cn2ccnc2C2(CCN(C(=O)CC3CCCC3)CC2)O1` (configuration not stated) is lower in INHIBITION: 7.53% for the first, -10.3% for the second.

First: CCN1c2ccc(-c3cncn3CCCn3ccnc3C)cc2CC1C (configuration not stated)
Second: Cc1nccn1CCCn1cncc1-c1ccc2c(c1)CC(C)N2C (configuration not stated)
The INHIBITION of the first is lower: 36% for the first, 62.4% for the second.

First: Cc1cc(C)n(CCCn2cncc2-c2ccc3c(c2)CC(C)N3C)n1 (configuration not stated)
Second: Cc1nccn1CCCn1cncc1-c1ccc2c(c1)CCC(C)N2C (configuration not stated)
The INHIBITION of the first is lower: 42.6% for the first, 87.7% for the second.

First: Cc1nccn1CCCn1cncc1-c1ccc2c(c1)CCCN2C
Second: CN1CCCc2cc(-c3cncn3CCNC3CCS(=O)(=O)C3)ccc21 (configuration not stated)
The INHIBITION of the first is higher: 41.5% for the first, 32.3% for the second.

First: O=C(NCc1ccco1)[C@@H]1CCO[C@@H]2CCN(c3ncccn3)C[C@H]21
Second: O=C(COc1cccc(Cl)c1)N1CCOCC1c1ncon1 (configuration not stated)
The INHIBITION of the first is higher: 17.1% for the first, 7.12% for the second.

First: Cc1nc(N(C)C)nc(NCCc2c[nH]cn2)c1C
Second: Cc1ccc(OCCC(=O)N2CCOCC2c2ncon2)cc1C (configuration not stated)
The INHIBITION of the first is lower: -38% for the first, 21.6% for the second.

Compared with `Cc1cccc(C)c1OCC(=O)N1CCOCC1c1ncon1` (configuration not stated), `O=C(COc1ccc(Cl)cc1)N1CCOCC1c1ncon1` (configuration not stated) is higher in INHIBITION: -53.2% for the first, 55.4% for the second.

Compared with `Cc1cc(C)cc(OCCC(=O)N2CCOCC2c2ncon2)c1` (configuration not stated), `CCc1ccc(CCC(=O)N2CCOCC2c2ncon2)cc1` (configuration not stated) is lower in INHIBITION: 50.4% for the first, 27.9% for the second.
